We go through 25 compounds from PubChem BioAssay (NCATS).

Values without a mark were called inactive. Inconclusive results are not listed. Calls of active or inactive are those of the source. The call rests on the fitted dose curve; in most records, active means well fitted curve in the direction sought with a large enough effect; inconclusive means small, poorly fitted or top-dose-only effect, or another doubt; inactive means no such curve, though single readings can be large; an effect the other way counts as inactive or inconclusive.

Experiment [1] has as its target Glutathione peroxidase 1 (Homo sapiens) (UniProt P07203). As to the kind of experiment: Primary qHTS Assay for Inhibitors of Recombinant Selenoprotein Glutathione Peroxidase 1 (GPX1) (AID 1845191). Further: nearly all actives have a fitted effect of over 65% in size. Put shortly: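 GR-coupled readout: NADPH consumption tracked by fluorescence, ex 340/em 450 nm, at t=0 and after 15 min at RT. Final mix 10 nM GPX1, 1 mM GSH, 0.5 mM CHP, 0.5 mM NADPH, 100 nM GR, 0.01% BSA, following 30 min enzyme–compound preincubation.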
On the technique in general: Quantitative high-throughput screening tests each substance at several concentrations.

In experiment [2] the target is Phospholipid hydroperoxide glutathione peroxidase GPX4 (Homo sapiens) (UniProt P36969). As to the kind of experiment: Primary qHTS Assay for Inhibitors of Recombinant Selenoprotein Glutathione Peroxidase 4 (GPX4) (AID 1845192). Further: nearly all actives have a fitted effect of over 65% in size. On activity change, negative = inhibition: series mostly up to about 50 µM; on the % scale 0 is the no-effect control and ±100 the full control effect. In short, it runs like this:
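Steps: GPX4 plus compound, 30 min RT; add GR/GSH/NADPH master mix; start with cumene hydroperoxide; read 340/450 nm fluorescence at 0 and 15 min. Finals were 200 nM GPX4, 1 mM GSH, 0.5 mM CHP, 0.5 mM NADPH, 100 nM GR.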

Experiment [3] deals with Luciferin 4-monooxygenase (Photinus pyralis) (UniProt P08659). Kind of experiment: Primary firefly luciferase (FLuc) qHTS assay for identification of artifact compounds. (AID 1845220). Further: nearly all actives have a fitted effect of over 60% in size.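 On activity change, negative = inhibition: series mostly up to about 54 µM; plate controls were DMSO vehicle for no effect and no enzyme for full effect.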 Put shortly: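 D-luciferin and ATP (10 uM each, final) in Tris acetate buffer pH 7.6 were incubated with compounds for 15 min at room temperature. The reaction was started with 10 nM Photinus pyralis luciferase and luminescence read after 5 min. Percent inhibition was fitted to a 4-parameter Hill equation.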

A short description of experiment [4]: Primary fluorescence-based thiol-reactive (MSTI) qHTS assay for identification of artifact compounds. (AID 1845221). Further: nearly all actives have a fitted effect of over 65% in size. Further: potency means the concentration at half of the fitted maximal effect.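 On activity change, negative = thiol reactive: series mostly up to about 54 µM; thiol-reactive compounds lower the probe fluorescence signal.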 In short, it runs like this: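 MSTI probe at 4 uM final in 2% DMSO/PBS pH 7.4; compounds, 1 h at room temperature in dark. Fluorescence Ex/Em 525/598 nm, normalised to Acetyl-MSTI and MSTI, fitted to 4-parameter Hill.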

Sequence of Glutathione peroxidase 1 (Homo sapiens) (P07203 whole entry, looked up): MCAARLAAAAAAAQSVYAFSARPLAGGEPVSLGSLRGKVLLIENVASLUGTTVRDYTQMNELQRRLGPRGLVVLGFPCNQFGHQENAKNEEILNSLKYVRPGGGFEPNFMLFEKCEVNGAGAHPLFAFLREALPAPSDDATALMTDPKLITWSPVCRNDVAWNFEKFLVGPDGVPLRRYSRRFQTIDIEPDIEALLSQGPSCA
Sequence of Phospholipid hydroperoxide glutathione peroxidase GPX4 (Homo sapiens) (P36969 whole entry, looked up): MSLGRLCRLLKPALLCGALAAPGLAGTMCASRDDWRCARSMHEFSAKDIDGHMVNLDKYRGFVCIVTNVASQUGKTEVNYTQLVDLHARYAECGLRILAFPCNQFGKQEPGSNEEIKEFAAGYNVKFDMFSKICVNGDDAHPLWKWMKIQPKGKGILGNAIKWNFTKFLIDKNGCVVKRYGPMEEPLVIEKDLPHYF

For the compound `CC(O)C(O)/C=C/C=C/C(=O)O[C@@H]1C=C(C(=O)O)[C@](O)(CO)[C@@]2(C)CCCC(C)(C)[C@H]12` (stereo not given in full), the Potency result in experiment [1], in experiment [2], in experiment [3] and in experiment [4] was “inactive” in each case.
As for `CC1CCC23COC(=O)C2=CC(O)CC3C1(C)CCc1ccoc1` (stereo not given), the Potency entry in experiment [1], in experiment [2], in experiment [3] and in experiment [4] was “inactive” throughout.
On to `COc1cc(/C=C/C(=O)OCC2OC(OC3(CO)OC(CO)C(O)C3O)C(O)C(O)C2O)ccc1O` (stereo not given), for which the Potency result in experiment [1], in experiment [2], in experiment [3] and in experiment [4] was “inactive” in each case.
Regarding `CCOc1nc2c(N)ncnc2n1CC`, the Potency entry in experiment [1], in experiment [2], in experiment [3] and in experiment [4] was “inactive” each time.
For `CC(C)(O)C(O)C(=O)OCc1ccc(O[C@@H]2O[C@H](CO)[C@@H](O)[C@H](O)[C@H]2O)cc1` (stereo not given in full), the Potency entry in experiment [1], in experiment [2], in experiment [3] and in experiment [4] was “inactive” throughout.
As for `OC[C@@]1(O)CO[C@@H](OC[C@H]2O[C@@H](OCc3ccccc3)[C@H](O)[C@@H](O)[C@@H]2O)[C@@H]1O`, the Potency result in experiment [1], in experiment [2], in experiment [3] and in experiment [4] was “inactive” in each case.
Consider `Cc1nc2cc(-c3cc(F)cc(C#N)c3)ccc2s1`, for which the Potency entry in experiment [1], in experiment [2], in experiment [3] and in experiment [4] was “inactive” each time.
Take `Cc1ccc(COC(=O)N2CC[C@@H](CNc3ncccn3)[C@@H](F)C2)cc1`: the Potency entry in experiment [1], in experiment [2], in experiment [3] and in experiment [4] was “inactive” in each case.
For the compound `Cn1nccc1-c1ccccc1Oc1ccc(S(=O)(=O)Nc2nccs2)cc1C#N`, the Potency entry in experiment [1], in experiment [2], in experiment [3] and in experiment [4] was “inactive” each time.
As for `O=C(/C=C/c1ccc(O)c(O)c1)OC[C@H]1O[C@@H](OC2CCCCC2O)[C@H](O)[C@@H](O)[C@@H]1O` (stereo not given in full), the Potency entry in experiment [1], in experiment [2] and in experiment [3] was “inactive” in each case. The Potency in experiment [4] is 1.16 µM (active).
As for `Fc1ccccc1-c1nc2ccn(Cc3ccc(-c4ccc(C(F)(F)F)cc4C(F)(F)F)nn3)cc-2n1`, the Potency result in experiment [1], in experiment [2], in experiment [3] and in experiment [4] was “inactive” each time.
For the compound `COC(=O)C(CC1(OC(=O)C(C)C)c2ccccc2N2C(=O)C(C)(C)N(O)C21)n1cnc2ccccc2c1=O` (stereo not given), the Potency entry in experiment [1], in experiment [2], in experiment [3] and in experiment [4] was “inactive” throughout.
`C=C(C(=O)O)[C@@H]1CC[C@H](C)[C@@H]2CC(=O)C(C)=C2C1`: the Potency result in experiment [1], in experiment [2] and in experiment [3] was “inactive” in each case. Besides, the Potency in experiment [4] was 21.2 µM (active).
As for `O=C(NCC(=O)N1CCCC1)Nc1ccc2ccccc2c1`, the Potency result in experiment [1], in experiment [2], in experiment [3] and in experiment [4] was “inactive” throughout.
With `CC1(C)CC[C@]2(C(=O)O[C@@H]3O[C@H](CO)[C@@H](O)[C@H](O)[C@H]3O)CC[C@]3(C)C(=CCC4[C@@]5(C)C[C@H](O)[C@H](O[C@@H]6OC[C@@H](O)[C@H](O)[C@H]6O)[C@@](C)(CO)C5CC[C@]43C)C2C1` (stereo not given in full), the Potency result in experiment [1] and in experiment [2] was “inactive” in each case. Also, the outcome in experiment [3] is “inactive [at 11.6 µM]”. Moreover, the activity change, negative = thiol reactive in experiment [4] was 298% [at 11.5 µM].
For `C[C@@H]1O[C@@H](O[C@H]2[C@H](OC(=O)[C@]34CCC(C)(C)C[C@H]3C3=CCC5[C@@]6(C)CC[C@H](O[C@@H]7O[C@H](CO[C@@H]8OC[C@H](O)[C@H](O)[C@H]8O)[C@@H](O)[C@H](O)[C@H]7O)C(C)(C)C6CC[C@@]5(C)[C@]3(C)C[C@H]4O)OC[C@@H](O)[C@@H]2O)[C@H](O)[C@H](O[C@@H]2OC[C@](O)(CO)[C@H]2O)[C@H]1O[C@@H]1OC[C@H](O)[C@H](O[C@@H]2OC[C@@H](O)[C@H](O)[C@H]2O)[C@H]1O` (stereo not given in full), the Potency entry in experiment [1] and in experiment [2] was “inactive” in each case. The activity change, negative = inhibition in experiment [3] is -1.94% [at 11.6 µM]. Further, the activity change, negative = thiol reactive in experiment [4] is 415% [at 11.5 µM].
Consider `C=C1C(O)CC2C(C(=O)O)=COC(OC3OC(CO)C(O)C(O)C3OC(=O)/C=C\c3ccc(O)cc3)C12` (stereo not given), for which the Potency result in experiment [1], in experiment [2] and in experiment [3] was “inactive” throughout. In addition, the Potency in experiment [4] is 4.62 µM (active).
Consider `CC(C)C(O)(CO)CCO[C@@H]1O[C@H](CO[C@H]2OC[C@](O)(CO)[C@H]2O)[C@@H](O)[C@H](O)[C@H]1O` (stereo not given in full), for which the Potency result in experiment [1], in experiment [2], in experiment [3] and in experiment [4] was “inactive” throughout.
With `COc1cc(C(C)=O)ccc1O[C@@H]1O[C@H](CO[C@@H]2OC[C@@H](O)[C@H](O)[C@H]2O)[C@@H](O)[C@H](O)[C@H]1O`, the Potency result in experiment [1], in experiment [2], in experiment [3] and in experiment [4] was “inactive” throughout.
For the compound `O=C(O)CCc1cc2ccoc2cc1O[C@@H]1O[C@H](CO)[C@@H](O)[C@H](O)[C@H]1O`, the Potency result in experiment [1], in experiment [2], in experiment [3] and in experiment [4] was “inactive” each time.
In the case of `COc1ccc(CCc2nc3cc(-c4c(C)noc4C)ccc3n2C[C@H](C)N2CCOCC2)cc1Cl`, the Potency entry in experiment [1], in experiment [2], in experiment [3] and in experiment [4] was “inactive” each time.
With `COc1cccc(Cn2ncc3c4sc(S(C)=O)cc4n(C)c3c2=O)c1` (stereo not given), the Potency entry in experiment [1], in experiment [2], in experiment [3] and in experiment [4] was “inactive” in each case.
As to `C=C(C(=O)O)C1CC(O)C2(C)CCCC(C)(O)C2C1` (stereo not given), the Potency result in experiment [1], in experiment [2] and in experiment [3] was “inactive” in each case. Moreover, in experiment [4], the Potency was 11.9 µM (active).
Consider `CC1(C)CC[C@]2(C(=O)O[C@@H]3O[C@H](CO)[C@@H](O)[C@H](O)[C@H]3O)CC[C@]3(C)C(=CCC4[C@@]5(C)CC[C@H](O[C@@H]6O[C@H](C(=O)O)[C@@H](O[C@@H]7O[C@H](CO)[C@@H](O)[C@H](O)[C@H]7O)[C@H](O)[C@H]6O[C@@H]6O[C@H](CO)[C@@H](O)[C@H](O)[C@H]6O)C(C)(C)C5CC[C@]43C)C2C1` (stereo not given in full), for which the Potency result in experiment [1] and in experiment [2] was “inactive” throughout. Further, the outcome in experiment [3] was “inactive [at 11.6 µM]”. Further, the activity change, negative = thiol reactive in experiment [4] is 240% [at 11.5 µM].
Regarding H-DPPDPDRFYGMM-NH2, the Potency result in experiment [1], in experiment [2], in experiment [3] and in experiment [4] was “inactive” throughout.
